“And” between values parts separate entries of the source, which are not always exact repeats. Equal values may be shown once. Records with an inconclusive call do not appear. The source made the active and inactive calls. Unless noted, the call rests on the fitted dose curve; in most records, active means well fitted curve in the direction sought with a large enough effect; inconclusive means small, poorly fitted or top-dose-only effect, or another doubt; inactive means no such curve, though single readings can be large; an effect the other way counts as inactive or inconclusive.
Legend:
[1] = Cell Viability - MRC5 (AID 434; calls by dose curve;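 further: potency means the concentration at half of the fitted maximal effect; cells exposed to compound for 40 hours at 37 °C; potency reflects cytotoxicity seen as loss of intracellular ATP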); settings: MRC5 lung fibroblast viability, qHTS
In short: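 Decrease in intracellular ATP, quantified by luciferase light output, reflects compound toxicity toward MRC5 cells exposed for 40 hr in complete culture medium. Concentration-response curves, scaled between DMSO and 100 uM tamoxifen, gave AC50 values.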

[2] = Cellular Toxicity (caspase-3) HUV-EC-C (AID 656); settings: HUV-EC-C cells, caspase-3 activation (apoptosis), vehicle = 0, 100 µM tamoxifen = 100%; series mostly up to 92.2 µM
In short: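 HUV-EC-C endothelial cells, 1000/well, were pre-incubated 5 hr at 37°C, then exposed to compounds for 16 hr at 37°C. Caspase-Glo 3/7 luminescence was read after 20 min at room temperature. AC50 came from Hill fits, normalized to DMSO and 100 uM tamoxifen.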

[3] = Cellular Toxicity (caspase-3) Mesangial (AID 660); settings: mesangial cells, normalized: DMSO 0%, 100 µM tamoxifen 100%; series mostly up to 91.7 µM;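 further: combined caspase 3 and 7 activity read by Caspase-Glo luminescence; cells exposed to compound for 16 h before the caspase read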
In short: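 Luminescent Caspase-Glo 3/7 readout (aminoluciferin substrate cleavage, 20 min RT) after 16 h compound exposure at 37 °C of normal human mesangial cells. Signal increase normalized between DMSO basal and 100 uM tamoxifen; Hill-equation AC50.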

[4] = Cellular Toxicity (caspase-3) H-4-II-E (AID 663); settings: H-4-II-E rat hepatoma; Potency: caspase-3 activation; series mostly up to 92.2 µM;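 further: cells exposed to compound for 16 hr before readout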
In short: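 Caspase 3/7 activation measured in H-4-II-E cells in complete culture medium after 16 hr treatment at 37 °C, using luciferase-coupled substrate readout; AC50 values come from Hill-equation fits of normalized concentration-response data.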

[5] = target: Cytochrome P450 3A4 (Homo sapiens) (UniProt P08684); experiment: qHTS Assay for Inhibitors and Substrates of Cytochrome P450 3A4 (AID 884); settings: recombinant CYP3A4, Luciferin-PPXE luminescence; series mostly up to 57.1 µM; further: on the % scale 0 is the no-effect control and ±100 the full control effect; nearly all actives have a fitted effect of over 50% in size
In short: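 Luminescent readout of luciferin produced by CYP3A4 (20 nM) dealkylation of Luciferin-PPXE, 25 uM (its KM). NADPH-driven reaction ran 60 min at RT after 10 min compound preincubation; data scaled to 57 uM ketoconazole as 100% inhibition.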

[6] = Cell Viability - LYMP1-002 - Assay at 16 hr (AID 948); settings: LYMP1-002 lymphoblastoid cell viability; series mostly up to 92.2 µM;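 further: 0% = DMSO alone and full effect = 92 µM tetraoctylammonium bromide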
In short: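 Human lymphoblastoid cells (LYMP1-002), 2500/well, were preincubated 5 hr at 37 C, then exposed to compounds for 16 hr at 37 C in complete medium. Cellular ATP was read by CellTiter-Glo luminescence after 30 min at room temperature; AC50 from Hill fits.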

[7] = MultiTox-Fluor Cytotoxicity Assay - LYMP1-003 - Dead Cells (AID 961); settings: LYMP1-003 lymphoblastoid cells, dead-cell protease fluorescence; series mostly up to 92.2 µM;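 further: 0% = DMSO and 100% = tetraoctylammonium bromide; nearly all actives have a fitted effect of over 70% in size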
In short: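 LYMP1-003 human lymphoblastoid cells (2500/well) exposed to compound 16 h at 37 C in complete medium; dead-cell protease read with bis-AAF-R110 fluorescence (Ex/Em 485/520) after 60 min at room temperature. Normalized to DMSO and 15 uM tetraoctylammonium bromide; AC50 from Hill fit.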

[8] = Cell Viability - LYMP2-003 (AID 965); settings: LYMP2-003 lymphoblastoid cell viability; series mostly up to 92.2 µM;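 further: cells exposed to compounds for 24 h before reading; 0% = DMSO only and full effect = 92 µM tetraoctylammonium bromide; nearly all actives have a fitted effect of over 50% in size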
In short: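 Human lymphoblastoid cells (2500/well) were pre-incubated 5 hr at 37 C, then exposed to compounds over a concentration range for 24 hr at 37 C. Intracellular ATP was read by CellTiter-Glo luminescence; AC50 came from Hill-equation fits.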

[9] = Cell Viability - LYMP2-013 (AID 970); settings: LYMP2-013 lymphoblastoid cells viability; series mostly up to 92.2 µM;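 further: 0% = DMSO only and full inhibition = tetraoctylammonium bromide control; nearly all actives have a fitted effect of over 55% in size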
In short: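 CellTiter-Glo luminescence (cellular ATP) read after 30 min at RT. Cells: human lymphoblastoid line, 2500/well, 24 hr compound exposure at 37 C. Tetraoctylammonium bromide positive control; AC50 via standard Hill fit of qHTS titrations.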

[10] = Cell Viability - LYMP2-026 (AID 989); settings: LYMP2-026 lymphoblastoid cell viability, qHTS; series mostly up to 92.2 µM; further: on the % scale 0 is the no-effect control and ±100 the full control effect; nearly all actives have a fitted effect of over 50% in size
In short: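 qHTS cytotoxicity: 2500 cells/well, 5 hr 37 C, compound 24 hr 37 C, CellTiter-Glo 30 min RT, luminescence. Tetraoctylammonium bromide positive control. AC50 via standard Hill fit.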

[11] = target: Peroxisome proliferator-activated receptor alpha (Homo sapiens) (UniProt Q07869); experiment: qHTS assay for small molecule agonists of the peroxisome proliferator-activated receptor alpha (PPARalpha) signaling pathway (AID 651778); settings: PathHunter PPARalpha complementation, chemiluminescence, 6 h; stronger effect = higher value; further: % of control where 0% means no effect
In short: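 Cells plated at 2,000/well and held overnight at 37 C, 5% CO2, then compound added by pin tool for 6 hr; after PathHunter detection reagent and 60 min at room temperature, chemiluminescence from enzyme complementation was read.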

[12] = target: Nuclear receptor ROR-gamma (Homo sapiens) (UniProt P51449); experiment: qHTS assay for small molecule antagonists of the retinoid-related orphan receptor gamma (ROR-gamma) signaling pathway (AID 651802); settings: ROR-gamma antagonist cell reporter assay; series mostly up to 92.2 µM;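 further: CHO cells with doxycycline-induced ROR-gamma expression; luciferase reporter luminescence driven by ROR response element; on the % scale 0 is the no-effect control and ±100 the full control effect; nearly all actives have a fitted effect of over 60% in size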
In short: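 Luciferase read-out: ONE-Glo luminescence after 30 min at room temperature, following 16hr doxycycline induction at 37C, 5% CO2 of CHO cells with TET-inducible ROR and RORE-LUC reporter; decreased luminescence = reduced reporter activity.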

[13] = target: Nuclear receptor subfamily 1 group I member 2 (Rattus norvegicus) (UniProt Q9R1A7); experiment: qHTS assay for small molecule activators of the rat pregnane X receptor (rPXR) signaling pathway (AID 651751; call rule not given here; further: 0% is about no effect); settings: rPXR reporter cells, luciferase (One-Glo), 24 h
[14] = qHTS assay for small molecule activators of the human pregnane X receptor (PXR) signaling pathway (AID 720659; call rule not given here; further: 0% is about no effect); settings: DPX-2 HepG2 CYP3A4-luciferase, 24 h; series mostly up to 92.3 µM
[15] = Cellular Toxicity (caspase-3) BJ (AID 658); settings: BJ fibroblasts, luminescence, normalized: DMSO 0%, staurosporine 100%; series mostly up to 91.7 µM;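 further: 0% = DMSO basal and 100% = 10 µM staurosporine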
In short: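 Plated BJ cells (1000/well) rested 5 hr, received compound for 16 hr at 37 °C, then Caspase-Glo 3/7 reagent for 1 hr at room temperature before luminescence reading.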

[16] = Cell Viability - LYMP2-011 (AID 969); settings: LYMP2-011 lymphoblastoid cells viability; series mostly up to 92.2 µM;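 further: 0% = DMSO only and full inhibition = 92 µM tetraoctylammonium bromide; nearly all actives have a fitted effect of over 60% in size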
In short: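 Luminescent ATP read-out (CellTiter-Glo, 30 min RT) after 24 hr compound exposure at 37 C in human lymphoblastoid cells, 2500 cells/well. Decreasing ATP indicates cytotoxicity; AC50 from standard Hill fit.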

[17] = qHTS assay for small molecule disruptors of the mitochondrial membrane potential - 1 hr assay (AID 651754; calls by dose curve; further: nearly all actives have a fitted effect of over 35% in size; further: potency means the concentration at half of the fitted maximal effect); settings: series mostly up to 92.2 µM
In short: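 Read-out: dye fluorescence at 490 nm ex/535 nm em (monomers) and 540 nm ex/590 nm em (aggregates) in HepG2 cells. Compound exposure 1 hr at 37C, followed by 30 min dye loading.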

[18] = qHTS assay for small molecule disruptors of the mitochondrial membrane potential - 5 hr assay (AID 651755; calls by dose curve; further: nearly all actives have a fitted effect of over 40% in size; further: potency means the concentration at half of the fitted maximal effect); settings: JC-1-type ratio dye; series mostly up to 92.2 µM
In short: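 Seed HepG2 overnight, add compound, incubate 5 hr at 37C and 5% CO2, stain 30 min with Mito-MPS, then measure monomer (490/535 nm) and aggregate (540/590 nm) fluorescence.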

[19] = qHTS assay for environmental chemicals that activate the Aryl hydrocarbon Receptor (AhR) signaling pathway (AID 651777); settings: 1A2-DRE human hepatoma cells, luciferase, 24 h; activation: stronger effect = higher value; further: nearly all actives have a fitted effect of over 15% in size; further: potency means the concentration at half of the fitted maximal effect; on activation: % of control where 0% means no effect
In short: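 1A2-DRE human hepatoma reporter line; 1,200 cells/well; cmpd or DMSO 24 h, 37 C/5% CO2; One-Glo 30 min RT; luciferase lum.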

[20] = Cell Viability - LYMP1-002 - Assay at 24 hr (AID 993); settings: LYMP1-002 lymphoblastoid cells viability; series mostly up to 92.2 µM; further: on the % scale 0 is the no-effect control and ±100 the full control effect
In short: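 CellTiter-Glo luminescence (intracellular ATP) after 24 h compound exposure, 37 C, in LYMP1-002 human lymphoblastoid cells; decreased ATP taken as cytotoxicity. AC50 from standard Hill fit of concentration-response curves.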

Cytochrome P450 3A4 (Homo sapiens), sequence (P08684 whole entry, looked up): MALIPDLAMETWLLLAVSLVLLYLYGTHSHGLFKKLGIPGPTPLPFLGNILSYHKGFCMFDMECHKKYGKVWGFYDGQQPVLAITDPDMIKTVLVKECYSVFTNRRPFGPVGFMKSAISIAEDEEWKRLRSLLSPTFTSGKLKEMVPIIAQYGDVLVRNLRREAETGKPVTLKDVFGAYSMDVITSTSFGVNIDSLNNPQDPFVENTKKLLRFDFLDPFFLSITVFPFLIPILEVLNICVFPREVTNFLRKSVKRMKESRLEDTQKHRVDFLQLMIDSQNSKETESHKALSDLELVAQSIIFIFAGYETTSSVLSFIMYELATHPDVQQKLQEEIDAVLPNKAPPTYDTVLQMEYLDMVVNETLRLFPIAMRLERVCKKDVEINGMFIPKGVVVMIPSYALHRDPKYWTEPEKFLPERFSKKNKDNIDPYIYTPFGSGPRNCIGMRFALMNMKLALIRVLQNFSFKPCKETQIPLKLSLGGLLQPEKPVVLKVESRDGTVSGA
Nuclear receptor ROR-gamma (Homo sapiens), sequence (P51449 whole entry, looked up): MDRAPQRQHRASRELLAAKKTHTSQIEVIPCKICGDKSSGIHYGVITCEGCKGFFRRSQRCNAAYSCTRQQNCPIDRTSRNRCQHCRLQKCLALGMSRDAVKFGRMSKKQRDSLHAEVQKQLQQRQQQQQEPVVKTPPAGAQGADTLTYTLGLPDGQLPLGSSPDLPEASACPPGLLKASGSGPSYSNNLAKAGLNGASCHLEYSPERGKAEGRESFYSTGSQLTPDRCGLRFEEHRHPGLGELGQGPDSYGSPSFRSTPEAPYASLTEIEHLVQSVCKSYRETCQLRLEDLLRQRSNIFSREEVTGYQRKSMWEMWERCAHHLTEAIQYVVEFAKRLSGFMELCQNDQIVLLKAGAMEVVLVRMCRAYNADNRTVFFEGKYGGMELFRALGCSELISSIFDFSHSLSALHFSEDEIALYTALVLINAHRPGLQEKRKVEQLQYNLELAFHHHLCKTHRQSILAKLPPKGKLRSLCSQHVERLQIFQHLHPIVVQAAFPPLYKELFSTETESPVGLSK
Peroxisome proliferator-activated receptor alpha (Homo sapiens), sequence (Q07869 whole entry, looked up): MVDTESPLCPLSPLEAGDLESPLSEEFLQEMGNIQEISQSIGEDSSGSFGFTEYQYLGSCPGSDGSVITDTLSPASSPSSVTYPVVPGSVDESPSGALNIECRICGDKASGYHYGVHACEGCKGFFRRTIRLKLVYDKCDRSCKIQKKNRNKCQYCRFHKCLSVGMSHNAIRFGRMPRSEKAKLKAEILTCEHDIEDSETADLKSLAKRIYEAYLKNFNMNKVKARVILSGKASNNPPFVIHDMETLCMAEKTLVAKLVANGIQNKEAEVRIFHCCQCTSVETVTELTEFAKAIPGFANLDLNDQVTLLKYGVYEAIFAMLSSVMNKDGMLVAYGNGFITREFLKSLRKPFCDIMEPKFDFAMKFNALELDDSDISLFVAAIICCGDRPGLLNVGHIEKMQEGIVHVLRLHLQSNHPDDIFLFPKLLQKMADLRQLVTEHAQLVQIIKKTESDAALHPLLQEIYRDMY
Nuclear receptor subfamily 1 group I member 2 (Rattus norvegicus), sequence (Q9R1A7 whole entry, looked up): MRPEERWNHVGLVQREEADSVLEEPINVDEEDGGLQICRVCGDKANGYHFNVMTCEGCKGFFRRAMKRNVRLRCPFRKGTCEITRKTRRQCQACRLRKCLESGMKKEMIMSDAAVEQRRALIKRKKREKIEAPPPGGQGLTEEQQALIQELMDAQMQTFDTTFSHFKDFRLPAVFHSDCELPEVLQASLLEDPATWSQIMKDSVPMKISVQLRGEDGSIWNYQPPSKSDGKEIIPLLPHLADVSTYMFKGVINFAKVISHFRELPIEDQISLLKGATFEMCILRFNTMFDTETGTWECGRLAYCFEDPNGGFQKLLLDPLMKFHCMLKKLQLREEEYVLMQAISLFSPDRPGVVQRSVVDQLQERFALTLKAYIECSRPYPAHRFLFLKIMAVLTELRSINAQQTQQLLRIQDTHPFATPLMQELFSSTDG

C/C=C/C=O
inactive: Potency [1] > 92 µM | outcome [2] | outcome [3] | Potency [4] | Potency [5] | outcome [6] | Potency [7] | Potency [8] | Potency [9] | Potency [10] | max response [11] 10% | Potency [12] | max response [13] 18.2% | outcome [14]

NNC(N)=S
inactive: Potency [1] > 92 µM | outcome [2] | outcome [15] | outcome [3] | Potency [4] | Potency [5] | outcome [6] | Potency [7] | Potency [8] | Potency [16] | Potency [9] | Potency [10] | Potency [17] | Potency [18] | activation [19] 0.972% | max response [11] -1.77% | Potency [12] | max response [13] 0.379% | outcome [14]

Cc1ccc(N)cc1N
inactive: Potency [1] > 92 µM | outcome [2] | outcome [15] | Potency [4] | Potency [5] | outcome [6] | Potency [7] | Potency [8] | Potency [16] | Potency [9] | Potency [10] | Potency [20] | Potency [12] | max response [13] 12.5% and 3.01% | outcome [14]
active: Potency [17] 23.7 µM | Potency [18] 29.8 µM | Potency [19] 44.7 µM

COc1ccccc1N
inactive: Potency [1] > 92 µM | outcome [2] | outcome [15] | outcome [3] | Potency [4] | Potency [5] | outcome [6] | Potency [7] | Potency [8] | Potency [16] | Potency [9] | Potency [10] | Potency [20] | Potency [17] | Potency [18] | activation [19] -0.373% | Potency [12] | max response [13] 20.9% | outcome [14]

O=C(O)C(Cl)Br (configuration not stated)
inactive: Potency [1] > 92 µM | outcome [2] | outcome [15] | outcome [3] | Potency [4] | Potency [5] | outcome [6] | Potency [7] | Potency [8] | Potency [16] | Potency [9] | Potency [10] | Potency [17] | Potency [18] | activation [19] 0.968% | max response [11] -0.46% | Potency [12] | max response [13] -1.1% | outcome [14]

c1ccc(C2CO2)cc1 (configuration not stated)
inactive: Potency [1] > 92 µM | outcome [2] | outcome [15] | outcome [3] | Potency [4] | Potency [5] | outcome [6] | Potency [7] | Potency [8] | Potency [16] | Potency [9] | Potency [10] | Potency [20] | Potency [17] | Potency [18] | activation [19] 0.299% | max response [11] 0.189% | Potency [12] | max response [13] -1.42% | outcome [14]

ClC(Cl)c1ccccc1
inactive: Potency [1] > 92 µM | outcome [2] | outcome [15] | outcome [3] | Potency [4] | Potency [5] | Potency [7] | Potency [8] | Potency [16] | Potency [9] | Potency [10] | Potency [17] | Potency [18] | activation [19] -2.06% | max response [11] -0.698% | Potency [12] | max response [13] 3.54% | outcome [14]

CCC[N+](=O)[O-]
inactive: Potency [1] > 92 µM | outcome [2] | outcome [15] | outcome [3] | Potency [4] | Potency [5] | outcome [6] | Potency [8] | Potency [16] | Potency [9] | Potency [10] | Potency [20] | Potency [17] | Potency [18] | activation [19] 1.28% | max response [11] -0.431% | Potency [12] | max response [13] 7.37% | outcome [14]

S=C1NCCN1
inactive: Potency [1] > 92 µM | outcome [2] | outcome [15] | Potency [4] | Potency [5] | Potency [7] | Potency [8] | Potency [16] | Potency [10] | Potency [20] | activation [19] 4.55% and -3.06% | max response [11] -2.28% and 8.96% | max response [13] 6.01% and -10.7% | outcome [14]

Clc1ccc(Cl)c(Cl)c1
inactive: Potency [1] > 92 µM | outcome [2] | outcome [15] | outcome [3] | Potency [4] | Potency [5] | outcome [6] | Potency [7] | Potency [8] | Potency [16] | Potency [9] | Potency [10] | Potency [20] | Potency [17] | Potency [18] | activation [19] 0.0505% and 0.0105% | max response [11] -1.44% and -3.32% | Potency [12] | max response [13] 1.05% and -0.643%

CC1CC(=O)O1 (configuration not stated)
inactive: Potency [1] > 92 µM | outcome [2] | outcome [15] | Potency [4] | Potency [5] | outcome [6] | Potency [7] | Potency [8] | Potency [16] | Potency [10] | Potency [17] | Potency [18] | activation [19] 0.52% | max response [11] -0.51% | Potency [12] | max response [13] 0.366% | outcome [14]

CCCCOC(C)=O
inactive: Potency [1] > 92 µM | outcome [2] | outcome [15] | Potency [5] | outcome [6] | Potency [7] | Potency [8] | Potency [16] | Potency [9] | Potency [20] | Potency [17] | Potency [18] | activation [19] -0.098% | max response [11] -4.39% | Potency [12]

Cc1ccc(N)cc1Cl
inactive: Potency [1] > 92 µM | outcome [2] | outcome [3] | Potency [4] | outcome [6] | Potency [7] | Potency [16] | Potency [9] | Potency [10] | Potency [20] | Potency [17] | Potency [18] | max response [11] 3.75% | outcome [14]

O=[N+]([O-])c1cccc2c([N+](=O)[O-])cccc12
inactive: Potency [1] > 92 µM | outcome [15] | outcome [3] | Potency [4] | Potency [5] | outcome [6] | Potency [7] | Potency [8] | Potency [16] | Potency [20] | Potency [17] | Potency [18] | activation [19] 0.19% | max response [11] -0.14% | Potency [12] | max response [13] -2.66% | outcome [14]

From PubChem BioAssay (NCATS)
